Compounds with a hit are over-represented: about 4.7% of the library has one in this group of screens.
FH mod: Identification of activators of human fumarate hydratase by quantitative high-throughput screening; Fumarate hydratase, mitochondrial (Homo sapiens), P07954; FH coupled MDH/diaphorase resazurin fluorescence, 15 min; Potency, µM (titrated, usually from 79.9 µM), usual class: inhibitors; actives 0.22% (n = 54,000); AID 1347055, 2019; also: the screen sought activators but most active calls are inhibition curves; nearly all actives have a fitted effect of over 45% in size
Target sequence (P07954 whole entry, looked up): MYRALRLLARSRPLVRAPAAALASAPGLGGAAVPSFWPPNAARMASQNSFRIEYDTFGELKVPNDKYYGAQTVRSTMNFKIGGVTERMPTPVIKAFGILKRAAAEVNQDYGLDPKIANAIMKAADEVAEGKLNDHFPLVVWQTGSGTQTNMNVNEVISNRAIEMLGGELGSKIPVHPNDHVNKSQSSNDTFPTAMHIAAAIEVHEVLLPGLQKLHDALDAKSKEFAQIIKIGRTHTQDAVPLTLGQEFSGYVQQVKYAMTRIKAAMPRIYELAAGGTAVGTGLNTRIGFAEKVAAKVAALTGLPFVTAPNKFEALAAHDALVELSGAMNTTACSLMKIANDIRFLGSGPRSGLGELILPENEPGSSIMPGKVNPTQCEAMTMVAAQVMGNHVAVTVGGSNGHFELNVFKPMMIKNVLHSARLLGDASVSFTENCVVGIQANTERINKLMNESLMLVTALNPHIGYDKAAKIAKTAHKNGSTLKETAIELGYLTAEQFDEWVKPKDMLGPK
HTT promoter inh: HTT promoter inhibition. actives 0.93% (n = 48,000). HEK293 HTT promoter firefly luciferase reporter, 24 h. Potency, µM (top dose mostly 57.5 µM), most hits filed as inhibitors; also: nearly all actives have a fitted effect of over 50% in size
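Luminescence was read after Dual-Glo reagent and a 10 min room-temperature incubation. Values were normalized to vehicle (0% activity) and zero RLU (-100% activity). Reporter HEK293 cells had been exposed to compounds (up to 57.5 uM final) for 24 h.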
GPR32 ag: agonists of human resolvin D1 receptor DRV1 (GPR32) | O75388 | CHO-K1 GPR32 beta-arrestin PathHunter luminescence, 90 min; zero percent set by DMSO-only wells | activation, % at 76.9 µM | actives 2.5% (n = 48,000);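 active = activation of at least 60% and not above a set upper limit, about 1 call in 100 departs from these limits; inconclusive = activation of 40% to 60%, or above that upper limit; inactive = activation under 40%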
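GPR32 activation in stably transfected CHO-K1 cells, detected as beta-arrestin recruitment by enzyme-fragment complementation. Compound exposure: 90 min, 37 °C.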
NTMT1 inhibitor: NTMT1 methyltransferase inhibition; actives 2.5% (n = 59,000); AID 1645870; Potency, µM (titrated, usually from 114 µM), hits mostly inhibitors; Q9BV86; NTMT1 MTase-Glo SAH luminescence, purified enzyme; also: nearly all actives have a fitted effect of over 65% in size
HTT-AS act: activates huntingtin-antisense promoter activity | HEK293 HTT-AS promoter firefly luciferase reporter, 24 h; response scale: percent change from vehicle, -100% = no light | Potency, µM (top dose mostly 57.5 µM), actives largely listed as activators | actives 0.24% (n = 48,000) | AID 1508624; also: nearly all actives have a fitted effect of over 55% in size
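Firefly luciferase readout (Dual-Glo, 10 min RT) after 24 h, 37 °C compound exposure (final up to 57.5 uM) of HEK293 reporter cells cultured 24 h beforehand; PTC124 at 50 uM final as control inhibitor; activity scaled vehicle 0%, zero RLU -100%.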
GALC G270D act: raises human GALC G270D mutant activity in cells | 145M-Twi-hGALC-G270D cells (Twitcher mouse brain line with human GALC G270D), HMU-beta-Gal fluorescence, 48 h | actives 0.1% (n = 45,000) | Potency, µM (series often up to 57.5 µM), actives largely listed as activators | P54803; also: nearly all actives have a fitted effect of over 65% in size
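Fluorescence readout: HMU-β-gal cleavage by mutant GALC (0.1 mM final, citrate/phosphate pH 5.2 with 1 mg/mL taurocholate), stopped with carbonate/bicarbonate plus Triton X-100. Cells: murine Twitcher 145M-Twi expressing human G270D GALC; qHTS for activators.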
Sfp qHTS opt: inhibitors of Bacillus subtilis Sfp PPTase, optimization followup. shares compounds with NTMT1 inhibitor. purified Sfp PPTase enzyme activity, qHTS. Potency, µM (titrated, usually from 114 µM), hits mostly inhibitors. actives 78% (n = 230). AID 540350
HM489 growth: Sfp PPTase inhibitors: growth inhibition of B. subtilis HM489; shares compounds with NTMT1 inhibitor; B. subtilis HM489 (acpS-) growth, BacTiter-Glo, 5 h; Potency, µM (doses to about 114 µM), usual class: inhibitors; actives 50% (n = 220); AID 540353
Sfp PPTase gel: inhibits B. subtilis Sfp PPTase in gel assay. shares compounds with NTMT1 inhibitor. purified Sfp PPTase, gel-based product detection. Potency, µM (series often up to 250 µM), usual class: inhibitors. actives 54% (n = 220). AID 540355
Sfp gel: inhibits B. subtilis Sfp PPTase in gel-based assay. shares compounds with NTMT1 inhibitor. purified Sfp PPTase, gel-based product detection. Potency, µM (top dose mostly 250 µM), hits mostly inhibitors. actives 90% (n = 45). AID 602362
Sfp inh SAR2: inhibitors of Bacillus subtilis Sfp PPTase, SAR round 2 | shares compounds with NTMT1 inhibitor | purified Sfp enzyme, PPTase activity, qHTS | Potency, µM (top dose mostly 57.1 µM), usual class: inhibitors | actives 87% (n = 230) | AID 602370
hGST A1-1 inh: counter-screen for Sfp PPTase inhibitors: hGST A1-1 inhibition | shares compounds with NTMT1 inhibitor | hGST A1-1 enzyme activity counter-screen, qHTS | Potency, µM (titrated, usually from 114 µM), most hits filed as inhibitors | 55 tested, under 10 active | AID 602391
HSD17B4 counter: counter-screen for HPGD inhibitors: human HSD17B4 inhibition; shares compounds with NTMT1 inhibitor; purified HSD17B4, estradiol/NAD+, NADH fluorescence; Potency, µM (series often up to 57.1 µM), actives largely listed as inhibitors; actives 10% (n = 230)
ALDH1A1 inh: inhibits human ALDH1A1, off-target for HPGD inhibitors; shares compounds with NTMT1 inhibitor; recombinant ALDH1A1, NADH fluorescence, propionaldehyde/NAD+; Potency, µM (doses to about 57.1 µM), hits mostly inhibitors; actives 93% (n = 230)
NNMT counter: human NNMT inhibition, NTMT1 counter-screen; shares compounds with NTMT1 inhibitor; NNMT MTase-Glo luminescence, SAH detection; Potency, µM (series often up to 57.1 µM), hits mostly inhibitors; actives 10% (n = 120); AID 1645878
Large screens that a line does not name were inactive (follow-up assays come after a bar, where shown). Unless noted, calls follow the shape of the dose curve; as a rule, active = well fitted curve in the direction sought with a large enough effect; inconclusive = small, poorly fitted or top-dose-only effect, or another doubt; inactive = no such curve, though single readings can be large; an effect the other way counts as inactive or inconclusive.

CC(=O)c1cccc(NS(=O)(=O)c2ccc3[nH]c4c(c3c2)CCCCC4)c1	FH mod inconclusive, HTT promoter inh inconclusive
NC(=O)c1cc(S(=O)(=O)N2CCN(c3ccc(F)cc3)CC2)cs1	HTT promoter inh inconclusive
C=C1C(=O)O[C@H]2C[C@H](C)C(/C=C/C(C)=O)=CC[C@H]12	none (no result: FH mod, HTT promoter inh, GPR32 ag, HTT-AS act, GALC G270D act)
Cc1ccc(Nc2nnc(-c3ccc([N+](=O)[O-])cc3)o2)cc1Cl	none (no result: HTT promoter inh, GPR32 ag, HTT-AS act, GALC G270D act)
COc1cccc(NC(=S)N2CCN(c3cccc(Cl)c3Cl)CC2)n1	NTMT1 inhibitor inconclusive (no result: FH mod, HTT promoter inh, GPR32 ag, HTT-AS act, GALC G270D act) | Sfp qHTS opt inconclusive | HM489 growth inconclusive | Sfp PPTase gel inconclusive | Sfp inh SAR2 5.8µM | HSD17B4 counter inactive | ALDH1A1 inh 1.2µM
COc1cccc(NC(=S)N2CCN(c3ccc4ccccc4n3)CC2)n1	none (no result: FH mod, HTT promoter inh, GPR32 ag, HTT-AS act, GALC G270D act) | Sfp qHTS opt 47µM | HM489 growth inconclusive | Sfp PPTase gel inactive | Sfp inh SAR2 36µM | HSD17B4 counter 27µM | ALDH1A1 inh 24µM
C[C@@H]1O[C@@H](O[C@H]2[C@H](O[C@H]3[C@H](O[C@H]4CC[C@@]5(C)C(CC[C@]6(C)C5CC=C5[C@@H]7CC(C)(C)CC[C@]7(C(=O)O[C@@H]7O[C@H](CO)[C@@H](O[C@@H]8O[C@@H](C)[C@H](O)[C@@H](O)[C@H]8O)[C@H](O)[C@H]7O)CC[C@]56C)C4(C)C)OC[C@H](O)[C@@H]3O)O[C@H](CO)[C@@H](O)[C@@H]2O)[C@H](O)[C@H](O)[C@H]1O (stereo not given in full)	none (no result: HTT promoter inh, GPR32 ag, HTT-AS act, GALC G270D act)
COc1cccc(NC(=S)N2CCN(c3cc(Cl)cc(Cl)c3)CC2)n1	NTMT1 inhibitor inconclusive (no result: FH mod, HTT promoter inh, GPR32 ag, HTT-AS act, GALC G270D act) | Sfp qHTS opt inconclusive | HM489 growth inactive | Sfp PPTase gel inconclusive | Sfp gel inactive | Sfp inh SAR2 inconclusive | hGST A1-1 inh 1.9µM | HSD17B4 counter inactive | ALDH1A1 inh 8.6µM
O=C(Cc1c(F)cccc1F)Nc1cc(OCc2ccc(Cl)cc2)ccn1	none (no result: HTT promoter inh, GPR32 ag, HTT-AS act, GALC G270D act) | NNMT counter inconclusive
CC(C)n1c(/C=C/[C@H](O)C[C@H](O)CC(=O)O)c(-c2ccc(F)cc2)c2ccccc21	none (no result: FH mod, HTT promoter inh, GPR32 ag, HTT-AS act, GALC G270D act)
COc1ccc(N2CCN(C(=O)Nc3ccc(Cl)cc3)CC2)cc1	HTT promoter inh inconclusive
CN(C)CCCn1cc(C2=C(c3c[nH]c4ccccc34)C(=O)NC2=O)c2ccccc21	NTMT1 inhibitor 25µM (no result: HTT promoter inh, GPR32 ag, HTT-AS act, GALC G270D act) | NNMT counter inconclusive

Source: PubChem BioAssay
